Here are results for seven compounds from ChEMBL document CHEMBL1961873, “Compounds: GSK PKIS; Assays: Nanosyn kinase panel” (2012).

Experiment [1] concerns the target Leukocyte tyrosine kinase receptor (Homo sapiens) (UniProt P29376). The settings on record: at 1 µM.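 Also: each value is the mean inhibition of LTK.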
Experiment [2] concerns the target Tyrosine-protein kinase Lyn (Homo sapiens) (UniProt P07948). Conditions: at 0.1 µM.
The target is the same in experiment [3]. The settings on record: at 1 µM.
Experiment [4] shares this target. Conditions: at 0.1 µM. The source holds these as a separate data set.
For experiment [5] the target is unchanged. The settings on record: at 1 µM. The source holds these as a separate data set.
Experiment [6] concerns the target T1, Tyrosine-protein kinase Mer (Homo sapiens) (UniProt Q12866).
T1 sequence (whole entry): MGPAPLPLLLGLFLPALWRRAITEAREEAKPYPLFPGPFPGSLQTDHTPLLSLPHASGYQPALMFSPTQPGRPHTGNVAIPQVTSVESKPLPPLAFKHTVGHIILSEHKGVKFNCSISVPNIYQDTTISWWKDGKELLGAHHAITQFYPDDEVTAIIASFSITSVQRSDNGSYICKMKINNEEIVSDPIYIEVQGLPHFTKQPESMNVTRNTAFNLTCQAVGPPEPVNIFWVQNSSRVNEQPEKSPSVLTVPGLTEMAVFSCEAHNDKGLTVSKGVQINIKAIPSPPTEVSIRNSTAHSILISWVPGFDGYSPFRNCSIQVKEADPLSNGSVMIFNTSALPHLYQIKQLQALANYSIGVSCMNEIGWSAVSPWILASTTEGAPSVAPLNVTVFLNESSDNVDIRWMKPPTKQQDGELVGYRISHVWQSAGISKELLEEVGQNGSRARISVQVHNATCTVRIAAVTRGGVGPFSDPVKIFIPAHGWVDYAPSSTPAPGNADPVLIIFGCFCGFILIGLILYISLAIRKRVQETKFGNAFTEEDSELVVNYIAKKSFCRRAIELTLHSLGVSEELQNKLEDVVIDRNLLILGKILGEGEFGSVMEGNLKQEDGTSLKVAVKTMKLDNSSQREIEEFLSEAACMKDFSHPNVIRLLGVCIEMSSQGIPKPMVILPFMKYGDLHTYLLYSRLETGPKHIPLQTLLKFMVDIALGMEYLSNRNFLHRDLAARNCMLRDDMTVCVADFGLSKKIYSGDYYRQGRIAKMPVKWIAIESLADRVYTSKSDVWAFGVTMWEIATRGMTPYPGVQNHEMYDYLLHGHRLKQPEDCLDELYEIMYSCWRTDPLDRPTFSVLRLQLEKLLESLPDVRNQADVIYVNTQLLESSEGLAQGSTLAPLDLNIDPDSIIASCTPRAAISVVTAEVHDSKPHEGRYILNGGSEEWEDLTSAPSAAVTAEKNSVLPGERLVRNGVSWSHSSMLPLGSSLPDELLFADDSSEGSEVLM
The settings on record: at 0.1 µM.

Experiment [7] deals with T1, Tyrosine-protein kinase Mer (Homo sapiens). Conditions: at 1 µM.
The target in experiment [8] is Hepatocyte growth factor receptor (Homo sapiens) (UniProt P08581). Conditions: at 0.1 µM.
For experiment [9] the target is unchanged. The settings on record: at 1 µM.
For experiment [10], the target named is T2, Muscle, skeletal receptor tyrosine-protein kinase (Homo sapiens) (UniProt O15146).
T2 sequence (whole entry): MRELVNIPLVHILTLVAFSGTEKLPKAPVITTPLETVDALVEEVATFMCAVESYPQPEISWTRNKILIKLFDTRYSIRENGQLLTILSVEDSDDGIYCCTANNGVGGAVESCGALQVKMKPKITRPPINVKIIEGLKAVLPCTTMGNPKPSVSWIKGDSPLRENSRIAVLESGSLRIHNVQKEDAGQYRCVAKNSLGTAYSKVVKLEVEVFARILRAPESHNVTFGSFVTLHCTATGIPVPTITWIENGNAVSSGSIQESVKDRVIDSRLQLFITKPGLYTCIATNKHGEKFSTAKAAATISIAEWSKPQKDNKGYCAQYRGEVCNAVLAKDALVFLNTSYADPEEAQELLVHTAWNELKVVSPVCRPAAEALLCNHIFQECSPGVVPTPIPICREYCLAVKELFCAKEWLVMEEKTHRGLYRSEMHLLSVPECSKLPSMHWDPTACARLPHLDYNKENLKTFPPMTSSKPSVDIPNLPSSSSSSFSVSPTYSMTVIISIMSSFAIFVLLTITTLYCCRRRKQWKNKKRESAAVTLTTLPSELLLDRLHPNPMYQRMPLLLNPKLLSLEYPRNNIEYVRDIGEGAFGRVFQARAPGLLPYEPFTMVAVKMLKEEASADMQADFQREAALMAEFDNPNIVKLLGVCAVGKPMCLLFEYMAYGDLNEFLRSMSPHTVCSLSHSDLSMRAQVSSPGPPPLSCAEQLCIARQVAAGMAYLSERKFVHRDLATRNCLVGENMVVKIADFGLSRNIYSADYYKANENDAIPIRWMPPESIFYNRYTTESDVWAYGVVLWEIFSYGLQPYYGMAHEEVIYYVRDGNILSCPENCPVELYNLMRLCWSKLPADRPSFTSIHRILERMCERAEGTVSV
The settings on record: at 0.1 µM.

Experiment [11] has as its target T2, Muscle, skeletal receptor tyrosine-protein kinase (Homo sapiens). Conditions: at 1 µM.
Experiment [12] has as its target Platelet-derived growth factor receptor alpha (Homo sapiens) (UniProt P16234). The settings on record: at 0.1 µM.
The target is the same in experiment [13]. Conditions: at 1 µM.
Experiment [14] relates to Platelet-derived growth factor receptor alpha (Homo sapiens), P16234 [D842V]. Conditions: at 0.1 µM.
Experiment [15] shares this test system. Conditions: at 1 µM.
Experiment [16] concerns Platelet-derived growth factor receptor alpha (Homo sapiens), P16234 [T674I]. Conditions: at 0.1 µM.
For experiment [17] the test system is unchanged. Conditions: at 1 µM.
For experiment [18], the system named is Platelet-derived growth factor receptor alpha (Homo sapiens), P16234 [V561D]. Conditions: at 0.1 µM.
The test system is the same in experiment [19]. Conditions: at 1 µM.
The target in experiment [20] is Platelet-derived growth factor receptor beta (Homo sapiens) (UniProt P09619). The settings on record: at 0.1 µM.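 Also: reported value is the mean percent inhibition of the kinase.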

Tyrosine-protein kinase Lyn (Homo sapiens), sequence (P07948 2-512 limits assumed): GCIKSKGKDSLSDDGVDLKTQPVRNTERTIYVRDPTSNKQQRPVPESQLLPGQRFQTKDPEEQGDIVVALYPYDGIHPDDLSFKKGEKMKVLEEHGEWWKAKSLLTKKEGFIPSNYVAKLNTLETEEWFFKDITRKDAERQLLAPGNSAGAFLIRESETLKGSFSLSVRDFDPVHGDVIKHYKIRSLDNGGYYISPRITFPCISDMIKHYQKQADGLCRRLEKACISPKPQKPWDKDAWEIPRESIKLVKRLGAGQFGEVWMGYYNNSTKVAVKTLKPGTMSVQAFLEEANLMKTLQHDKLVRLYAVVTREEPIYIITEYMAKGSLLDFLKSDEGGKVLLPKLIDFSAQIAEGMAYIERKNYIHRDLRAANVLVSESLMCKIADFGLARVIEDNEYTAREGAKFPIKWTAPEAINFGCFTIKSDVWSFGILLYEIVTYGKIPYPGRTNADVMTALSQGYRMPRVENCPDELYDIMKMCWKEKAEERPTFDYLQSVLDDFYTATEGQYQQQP
Platelet-derived growth factor receptor alpha (Homo sapiens), P16234 [T674I], sequence (P16234 whole entry T674I): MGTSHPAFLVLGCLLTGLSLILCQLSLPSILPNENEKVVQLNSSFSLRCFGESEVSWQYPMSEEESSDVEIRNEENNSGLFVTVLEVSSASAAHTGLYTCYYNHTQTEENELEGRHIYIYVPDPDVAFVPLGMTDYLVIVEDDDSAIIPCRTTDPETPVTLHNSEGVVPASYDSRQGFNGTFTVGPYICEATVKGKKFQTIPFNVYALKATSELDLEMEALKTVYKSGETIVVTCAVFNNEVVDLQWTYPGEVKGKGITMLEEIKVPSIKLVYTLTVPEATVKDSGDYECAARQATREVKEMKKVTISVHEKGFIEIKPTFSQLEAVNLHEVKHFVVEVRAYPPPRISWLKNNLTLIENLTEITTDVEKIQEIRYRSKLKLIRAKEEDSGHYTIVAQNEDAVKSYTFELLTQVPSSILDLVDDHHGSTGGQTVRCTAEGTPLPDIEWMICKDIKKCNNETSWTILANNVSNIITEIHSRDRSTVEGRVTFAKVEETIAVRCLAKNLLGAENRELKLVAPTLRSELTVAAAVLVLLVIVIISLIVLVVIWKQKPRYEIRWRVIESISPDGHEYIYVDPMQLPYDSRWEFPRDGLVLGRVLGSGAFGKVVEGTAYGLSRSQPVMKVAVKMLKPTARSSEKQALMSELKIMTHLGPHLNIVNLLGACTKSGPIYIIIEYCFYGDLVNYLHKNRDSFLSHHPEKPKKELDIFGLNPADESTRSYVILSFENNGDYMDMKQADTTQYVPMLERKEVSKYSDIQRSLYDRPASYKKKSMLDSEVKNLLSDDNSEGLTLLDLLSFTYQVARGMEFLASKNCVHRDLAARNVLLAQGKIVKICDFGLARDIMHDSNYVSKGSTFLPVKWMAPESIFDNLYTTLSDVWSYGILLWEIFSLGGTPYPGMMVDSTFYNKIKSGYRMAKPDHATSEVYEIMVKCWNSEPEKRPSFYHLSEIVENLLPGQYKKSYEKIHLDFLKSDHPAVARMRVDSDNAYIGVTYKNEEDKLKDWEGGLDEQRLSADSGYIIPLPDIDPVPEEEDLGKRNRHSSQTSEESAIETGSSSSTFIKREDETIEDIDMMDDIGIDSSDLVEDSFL
Hepatocyte growth factor receptor (Homo sapiens), sequence (P08581 whole entry): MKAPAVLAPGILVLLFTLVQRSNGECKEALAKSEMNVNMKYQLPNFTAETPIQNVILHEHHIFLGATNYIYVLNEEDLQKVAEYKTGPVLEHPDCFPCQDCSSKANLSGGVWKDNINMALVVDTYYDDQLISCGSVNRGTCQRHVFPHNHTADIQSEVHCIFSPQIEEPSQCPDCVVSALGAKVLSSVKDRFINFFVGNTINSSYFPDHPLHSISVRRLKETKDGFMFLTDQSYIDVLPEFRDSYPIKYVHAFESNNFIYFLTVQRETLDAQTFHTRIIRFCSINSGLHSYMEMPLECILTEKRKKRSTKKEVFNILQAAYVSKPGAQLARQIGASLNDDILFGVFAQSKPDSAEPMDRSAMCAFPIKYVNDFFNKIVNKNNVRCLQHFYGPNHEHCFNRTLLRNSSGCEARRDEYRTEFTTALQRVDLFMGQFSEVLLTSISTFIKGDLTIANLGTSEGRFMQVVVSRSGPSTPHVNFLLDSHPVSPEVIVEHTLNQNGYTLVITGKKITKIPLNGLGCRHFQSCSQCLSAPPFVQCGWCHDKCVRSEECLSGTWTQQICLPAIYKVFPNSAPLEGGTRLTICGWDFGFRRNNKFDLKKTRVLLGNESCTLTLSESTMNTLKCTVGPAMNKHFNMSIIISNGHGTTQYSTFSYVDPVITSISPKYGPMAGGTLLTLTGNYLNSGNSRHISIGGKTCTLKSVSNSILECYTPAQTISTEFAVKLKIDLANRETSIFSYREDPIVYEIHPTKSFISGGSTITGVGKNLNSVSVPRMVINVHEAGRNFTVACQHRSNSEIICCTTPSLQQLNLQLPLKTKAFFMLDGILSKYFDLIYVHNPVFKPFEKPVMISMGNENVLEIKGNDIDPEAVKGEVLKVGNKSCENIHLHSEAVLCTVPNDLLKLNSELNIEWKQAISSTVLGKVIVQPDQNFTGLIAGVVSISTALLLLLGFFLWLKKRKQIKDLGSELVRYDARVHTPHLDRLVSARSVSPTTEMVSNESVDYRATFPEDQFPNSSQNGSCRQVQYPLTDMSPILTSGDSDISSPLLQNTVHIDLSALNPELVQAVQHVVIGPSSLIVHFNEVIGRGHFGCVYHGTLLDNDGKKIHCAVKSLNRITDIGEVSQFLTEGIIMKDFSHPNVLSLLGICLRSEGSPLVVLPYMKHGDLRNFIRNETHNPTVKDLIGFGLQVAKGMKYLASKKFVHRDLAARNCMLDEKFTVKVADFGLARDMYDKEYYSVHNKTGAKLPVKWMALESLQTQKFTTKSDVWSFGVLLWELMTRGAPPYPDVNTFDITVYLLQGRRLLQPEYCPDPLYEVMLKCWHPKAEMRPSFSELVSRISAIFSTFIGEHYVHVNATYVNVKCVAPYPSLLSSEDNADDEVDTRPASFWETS
Platelet-derived growth factor receptor alpha (Homo sapiens), P16234 [V561D], sequence (P16234 whole entry V561D): as the sequence (P16234 whole entry T674I) above, with V561D, I674T counted along it
Leukocyte tyrosine kinase receptor (Homo sapiens), sequence (P29376 whole entry): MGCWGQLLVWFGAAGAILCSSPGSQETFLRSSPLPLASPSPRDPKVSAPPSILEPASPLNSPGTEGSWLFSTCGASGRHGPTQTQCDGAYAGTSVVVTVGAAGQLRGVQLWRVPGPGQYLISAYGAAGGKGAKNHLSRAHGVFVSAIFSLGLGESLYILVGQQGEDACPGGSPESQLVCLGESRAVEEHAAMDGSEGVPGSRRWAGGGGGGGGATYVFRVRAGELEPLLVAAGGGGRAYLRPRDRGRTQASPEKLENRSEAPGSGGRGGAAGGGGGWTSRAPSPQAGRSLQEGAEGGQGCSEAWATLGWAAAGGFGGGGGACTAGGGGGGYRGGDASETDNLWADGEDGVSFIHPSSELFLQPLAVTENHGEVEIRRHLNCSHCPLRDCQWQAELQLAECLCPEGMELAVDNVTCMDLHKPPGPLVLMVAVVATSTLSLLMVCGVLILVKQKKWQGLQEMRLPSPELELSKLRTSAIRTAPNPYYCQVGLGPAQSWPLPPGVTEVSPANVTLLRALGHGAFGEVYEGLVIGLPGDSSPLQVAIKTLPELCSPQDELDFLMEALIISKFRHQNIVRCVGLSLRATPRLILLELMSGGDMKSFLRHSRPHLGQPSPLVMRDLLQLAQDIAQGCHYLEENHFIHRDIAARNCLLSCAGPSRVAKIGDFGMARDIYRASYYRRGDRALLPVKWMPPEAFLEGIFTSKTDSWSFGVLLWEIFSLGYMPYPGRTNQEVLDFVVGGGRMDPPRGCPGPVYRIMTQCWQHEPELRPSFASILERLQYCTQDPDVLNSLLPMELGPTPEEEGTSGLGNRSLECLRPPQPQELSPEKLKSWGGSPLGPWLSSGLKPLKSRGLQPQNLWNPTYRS

Usually inhibition stands for the drop in the measured response relative to a control, in per cent. Consider `CS(=O)(=O)CCNCc1nc(-c2ccc3ncnc(Nc4ccc(OCc5cccc(C(F)(F)F)c5)cc4)c3c2)cs1`, for which the inhibition was 3.87% in [1]; 2.63% in experiment [2]; 2.07% in experiment [3]; 2.44% in experiment [4]; 1.23% in experiment [5]; 3.74% in experiment [6]. Further, the inhibition in experiment [7] is 5.41%; in [8] it was 4.81%; in experiment [9], 2.51%; in experiment [10] it was 1.29%; in experiment [11], 5.88%; in [12], 5.06%. The inhibition in experiment [13] is 13.7%; in [14], -0.28%; in experiment [15], 1.79%; in experiment [16] it was 5.99%; in experiment [17], 15.7%; in experiment [18] it was 4.8%. The inhibition in experiment [19] was 20.4%; in experiment [20] it was 6.68%.
As to `CS(=O)(=O)Nc1cccc(-c2ccc3c(NC(=O)C4CC4)n[nH]c3c2)c1`, the inhibition in [1] was 1.06%; in [2] it was 1.17%; in experiment [3], 1.49%; in experiment [4], 0.4%; in [5] it was -0.21%; in experiment [6], 1.36%. For the same compound, the inhibition in experiment [7] is 1.01%; in [8], 5.25%; in experiment [9], 1.91%; in experiment [10] it was 0.75%; in experiment [11], 3.16%; in [12], 3.7%. Further, the inhibition in [13] is 13.2%; in [14], 4.33%; in [15], 8.89%; in experiment [16] it was 0.91%; in experiment [17], -1.66%; in experiment [18], 1.13%. The inhibition is 6.51% in experiment [19] and -2.19% in [20].
Turning to `C[C@@H](Oc1cc(-n2cnc3ccc(OC[C@@H](O)CO)cc32)sc1C(N)=O)c1ccccc1Cl`, the inhibition in [1] was 3.54%; in [2] it was -0.6%; in [3], 3.84%; in [4], -0.83%; in [5] it was 2.72%; in experiment [6], 5.8%. For the same compound, the inhibition was 3.84% in experiment [7]; -4.12% in [8]; -4.35% in experiment [9]; 9.09% in experiment [10]; 51.4% in [11]; 13.8% in experiment [12]. Further, the inhibition in experiment [13] came out at 62.4%; in experiment [14] it was 4.15%; in [15] it was 40.5%; in [16], 0.37%; in experiment [17], 51.2%; in experiment [18], 7.79%. Moreover, the inhibition stood at 50.1% in [19] and 7.9% in experiment [20].
As to `Cc1ccc2c(-c3ccnc(Nc4cccc(C(F)(F)F)c4)n3)c(-c3ccccc3)nn2n1`, the inhibition in [1] amounted to 2.99%; in [2], 12.6%; in experiment [3], 53%; in [4] it was 8.81%; in [5], 47.8%; in [6], 4.49%. Besides, the inhibition in [7] was 20%; in [8], 13.9%; in experiment [9] it was 10.4%; in experiment [10], 4.93%; in [11] it was 5.46%; in [12], 13.9%. For the same compound, the inhibition in experiment [13] came to 61%; in experiment [14], 10.5%; in experiment [15], 38.4%; in experiment [16] it was 3.21%; in experiment [17], 9.14%; in experiment [18], 14.2%. Moreover, the inhibition was 52% in experiment [19] and 35.4% in experiment [20].
`CCS(=O)(=O)c1ccc(OC)c(Nc2nccc(N(C)c3ccc4c(C)n[nH]c4c3)n2)c1`: the inhibition in experiment [1] is 37.5%; in experiment [2], 45.7%; in experiment [3], 85%; in experiment [4], 37.7%; in [5], 82.8%; in experiment [6], -1.04%. In addition, the inhibition in [7] is 1.84%; in [8], 3.86%; in experiment [9] it was 5.71%; in [10] it was 2.51%; in [11] it was 1.07%; in experiment [12] it was 22.9%. Moreover, the inhibition in experiment [13] worked out at 67.5%; in [14], 21.8%; in experiment [15], 74.3%; in experiment [16], 5.5%; in experiment [17] it was 12.5%; in experiment [18], 20.5%. Further, the inhibition came out at 69.5% in [19] and 20.9% in experiment [20].
On to `COc1cccc(-n2nc(C)c3c(N/N=C(\C)c4ccncc4)ncnc32)c1`, for which the inhibition in experiment [1] came to 1.76%; in [2] it was 1.67%; in [3], 2.24%; in experiment [4], 2.02%; in experiment [5], 1.38%; in [6], 1.59%. For the same compound, the inhibition in experiment [7] was -0.09%; in experiment [8] it was -1.53%; in experiment [9] it was -2.4%; in [10] it was 0.43%; in experiment [11], 0.36%; in experiment [12], 1.29%. The inhibition in experiment [13] was 7.93%; in experiment [14] it was -0.18%; in experiment [15] it was 1.8%; in experiment [16], 1.42%; in experiment [17], 4.43%; in [18], 0.1%. For the same compound, the inhibition was 0.01% in experiment [19] and 3.11% in experiment [20].
As to `COC(=O)Nc1nc2cc(Oc3ccc(NC(=O)Nc4cccc(Br)c4)cc3)ccc2[nH]1`, the inhibition in [1] came out at 3.57%; in experiment [2], 9.62%; in experiment [3], 15.2%; in [4], 7.97%; in [5], 13.8%; in experiment [6], 1.37%. For the same compound, the inhibition was determined as 3.46% in [7]; 3.78% in experiment [8]; 6.03% in [9]; 22.3% in [10]; 49.3% in experiment [11]; 75.2% in [12]. Also, the inhibition in [13] came to 87.4%; in experiment [14], 5.64%; in experiment [15] it was 13.8%; in experiment [16], 83.8%; in [17] it was 98.1%; in experiment [18] it was 84%. For the same compound, the inhibition in experiment [19] came to 94.6%; in experiment [20], 17.4%.
